The values that follow come from PubChem BioAssay (Tox21).

“And” between values parts separate entries of the source, which are not always exact repeats. Equal values may be shown once. Results filed as inconclusive are left out. Some structures have more than one record in an assay (separate samples or runs), and their calls can disagree. The source made the active and inactive calls. Unless noted, calls follow the shape of the dose curve; as a rule, active = well fitted curve in the direction sought with a large enough effect in the repeat runs; inconclusive = weak or mixed curves; inactive = no such curve, though single readings can be large; an effect the other way counts as inactive or inconclusive.

Test [1] in a line: qHTS assay to identify small molecule agonists of the vitamin D receptor (VDR) signaling pathway - cell viability counter screen (AID 743224). Also: nearly all actives have a fitted effect of over 50% in size. Also: potency is read from the fitted curve at half-maximal effect. The essentials: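 Plated VDR-bla cells (4 h, 37C) received compound, incubated 16 h, then LiveBLAzer substrate 2 h RT; CellTiter-Glo added afterwards, luminescence read at 30 min.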
The nature of test [2]: qHTS assay to identify small molecule antagonists of the vitamin D receptor (VDR) signaling pathway - cell viability counter screen (AID 743225). Also: nearly all actives have a fitted effect of over 50% in size. Also: potency is read from the fitted curve at half-maximal effect. The procedure, abridged: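 Same-well multiplex: following 16 h treatment of HEK 293T cells carrying a UAS-driven beta-lactamase reporter with compound and agonist (3 nM final), and a 2 h FRET substrate step, CellTiter-Glo was added and luminescence read after 30 min.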
Background: qHTS replaces the single test concentration by a dilution series.

Test [3] can be described thus: qHTS assay to identify small molecule agonists of the endoplasmic reticulum stress response signaling pathway (AID 1159516; active = well fitted activation curve with a large enough effect in the signal ratio in the repeat runs, not every such curve was filed as active; the % refers to the signal ratio). The procedure, abridged: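 An ESRE-bla HeLa cell assay: compounds were pin-transferred from DMSO onto overnight-plated cells and left 5 hr at 37 C. Substrate was then loaded for 2 hr at room temperature before reading fluorescence at 460 nm and 530 nm.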

For test [4], the target named is Nuclear receptor ROR-gamma (Homo sapiens) (UniProt P51449). The test is described as follows: qHTS assay to identify small molecule antagonists of the retinoid-related orphan receptor gamma (ROR-gamma) signaling pathway (AID 1159521; also: nearly all actives have a fitted effect of over 50% in size; also: potency is read from the fitted curve at half-maximal effect). The essentials:
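Inducible-expression reporter assay: doxycycline (1 uM final) switched on RORγ in CHO cells bearing a ROR response element-luciferase construct, with test compounds present from 2 h beforehand. Decreased luminescence after 16 h defined antagonist activity.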

Test [5] can be described thus: qHTS assay to identify small molecule agonists of the AP-1 signaling pathway - cell viability counter screen (AID 1159525; calls by dose curve; also: nearly all actives have a fitted effect of over 55% in size; also: potency is read from the fitted curve at half-maximal effect). The procedure, abridged:
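AP-1-bla ME-180 cells in Opti-MEM with 0.5% dialyzed FBS, compound exposure 5 h at 37 C in 15-point titration. Viability read in the same wells as ATP content by CellTiter-Glo luminescence, normalised to tetra-n-octylammonium bromide and DMSO controls.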

Test [6] deals with Retinoic acid receptor RXR-alpha (Homo sapiens) (UniProt P19793). The test is described as follows: qHTS assay to identify small molecule agonists of the RXR signaling pathway (AID 1159527; calls by dose curve; also: nearly all actives have a fitted effect of over 35% in size). The essentials: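 Compounds in DMSO were added to RXR-alpha-UAS-bla HEK 293T cells kept in 2% charcoal-stripped serum, and incubated 16 hr at 37 C with 5% CO2. Reporter signal came from a 2 hr B/G FRET substrate step.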

The nature of test [7]: qHTS assay to identify small molecule agonists of the RXR signaling pathway - cell viability counter screen (AID 1159529). Also: nearly all actives have a fitted effect of over 50% in size. Also: potency is read from the fitted curve at half-maximal effect. The essentials:
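Counter screen: CellTiter-Glo luminescence. Cells: RXR-alpha-UAS-bla HEK 293T. Medium: 2% charcoal-stripped FBS. Treatment: 16 h, 37 C. Reagent incubation: 30 min, RT.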

Test [8] is described as follows: qHTS assay to identify small molecule antagonists of the retinoic acid receptor (RAR) signaling pathway (AID 1159552; also: nearly all actives have a fitted effect of over 50% in size; also: potency is read from the fitted curve at half-maximal effect). The essentials:
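Antagonism of retinol-induced RARE reporter activity was measured in C3RL4 cells. Exposure to compounds and 1 uM final retinol lasted 6 hr at 37 C, with luminescence as endpoint.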

Test [9] is described as follows: qHTS assay to identify small molecule agonists of the retinoic acid receptor (RAR) signaling pathway (AID 1159553). Also: potency is read from the fitted curve at half-maximal effect. The procedure, abridged:
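Reporter readout comes from luciferase under RARE control in C3RL4 cells; compound exposure lasts 6 hr at 37 C in 5% CO2, and luminescence is recorded following a 30 min room-temperature incubation with reagent.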

A short description of test [10]: qHTS assay to identify small molecule antagonists of the estrogen related receptor (ERR) signaling pathway from Tox21 library - cell viability counter screen (AID 1224834). Also: nearly all actives have a fitted effect of over 30% in size. Also: potency is read from the fitted curve at half-maximal effect. The procedure, abridged: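 After 17.5 h of compound exposure at 37 C, ERR cells are incubated with CellTiter-Fluor for 30 min and fluorescence intensity serves as the viability measure.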
Test [11] is described as follows: qHTS assay to identify small molecule antagonists of the retinoid-related orphan receptor gamma (ROR-gamma) signaling pathway - cell viability counter screen (AID 1159520). Also: nearly all actives have a fitted effect of over 50% in size. Also: potency is read from the fitted curve at half-maximal effect. The essentials:
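Tet-on ROR gamma CHO cells were given compounds for 2 hr, then doxycycline hyclate at 1 uM final, and incubated 16 hr at 37 C. Viability was measured as ATP content by CellTiter-Glo luminescence.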

A short description of test [12]: qHTS assay to identify small molecule antagonists of the retinoid acid receptor (RAR) signaling pathway - cell viability counter screen (AID 1159551). Also: nearly all actives have a fitted effect of over 35% in size. Also: potency is read from the fitted curve at half-maximal effect. The procedure, abridged: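 Retinol-stimulated (1 uM final) C3RL4 cells, compound 6 h, 37 C; readout CellTiter-Glo luminescence (ATP) after 30 min RT incubation.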
Test [13] can be described thus: qHTS assay to identify small molecule agonists of the AP-1 signaling pathway (AID 1159526; calls by dose curve).
Test [14] can be described thus: qHTS assay to identify small molecule agonists of the endoplasmic reticulum stress response signaling pathway - cell viability counter screen (AID 1159517; calls by dose curve). The essentials: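 Counter-screen wells were identical to the reporter wells. Cells were plated at 1,500 per well and dosed for 5 hr, then read for luminescence 30 min after CellTiter-Glo addition.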
Test [15] is described as follows: qHTS assay to identify small molecule antagonists of the estrogen related receptor (ERR) signaling pathway - cell viability counter screen (AID 1224818). Also: series mostly up to about 46 µM. The procedure, abridged: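 After a 6 h pre-incubation, ERR cells were dosed by pin tool with compounds, positive/negative controls or DMSO alone. Following 17.5 h at 37 C and 30 min with CellTiter-Fluor, fluorescence was recorded.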

Test [16] in a line: qHTS assay to identify small molecule antagonists of the estrogen related receptor (ERR) signaling pathway (AID 1224819). The essentials: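 Luminescence readout (One-Glo, 30 min, RT) of ERR cell line after 18 h compound exposure at 37 C; cells seeded 2,000/well, pre-incubated 6 h, compounds pinned from DMSO stocks.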
Test [17] in a line: qHTS assay to identify small molecule agonists of the estrogen related receptor (ERR) signaling pathway (AID 1224820). The procedure, abridged: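 Quantitative HTS of the LOPAC library used NTP ERR reporter cells treated 18 h at 37 C. Signal is luminescence after One-Glo addition and a 30 min room-temperature incubation.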
The nature of test [18]: qHTS assay to identify small molecule agonists of the estrogen related receptor signaling pathway with the pleiotropic PPARgamma coactivator (PGC) (AID 1224823). The essentials:
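Cell-based luciferase assay in the NTP-supplied PGC/ERR line, 2,000 cells/well; 18 h compound exposure at 37 C, luminescence after One-Glo.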

Sequence of Retinoic acid receptor RXR-alpha (Homo sapiens) (P19793 whole entry, looked up): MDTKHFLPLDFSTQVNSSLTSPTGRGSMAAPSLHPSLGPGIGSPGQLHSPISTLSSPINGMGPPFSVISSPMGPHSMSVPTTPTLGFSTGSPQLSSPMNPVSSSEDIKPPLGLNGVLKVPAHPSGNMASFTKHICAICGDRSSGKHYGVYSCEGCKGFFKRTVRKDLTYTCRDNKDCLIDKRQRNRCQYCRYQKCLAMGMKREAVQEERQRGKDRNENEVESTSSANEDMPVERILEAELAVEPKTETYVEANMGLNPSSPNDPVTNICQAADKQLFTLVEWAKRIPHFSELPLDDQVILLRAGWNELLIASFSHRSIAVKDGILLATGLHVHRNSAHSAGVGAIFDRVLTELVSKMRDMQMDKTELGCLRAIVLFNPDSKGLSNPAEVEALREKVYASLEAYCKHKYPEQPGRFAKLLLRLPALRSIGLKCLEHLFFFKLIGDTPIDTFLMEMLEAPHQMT

Turning to `c1ccc(Nc2cccc3ccccc23)cc1`, the Potency in test [1] was 55.7 µM (active) and inactive; in test [5] it was 31.3 µM (active) and 49 µM (active); in [7], 24.9 µM (active). For the same molecule, the Potency entry in test [2], in test [3], in test [4], in test [6], in [8] and in [9] was “inactive” in each case. Further, the Potency entry in test [10] is “inactive”.

As for `O=C1OC(=O)c2cccc3cccc1c23`, the Potency result in [1], in [2], in [3], in [11], in [4] and in test [5] was “inactive” each time. The Potency result in [6], in [7], in test [12], in test [8], in test [9] and in test [10] was “inactive” in each case.

As for `C=CC(=O)OCCOCC(CC)(COCCOC(=O)C=C)COCCOC(=O)C=C`, the Potency is 64.3 µM (active) in test [1]; 64.3 µM (active) in [2]; 11.3 µM (active) in [11]; 31.9 µM (active) in test [8]; 7.14 µM (active) in [9]; 16 µM (active) in test [10]. The Potency result in test [3] is “inactive”.

As for `O=Cc1ccc(F)cc1`, the Potency result in [1], in test [2], in [3], in [11], in [4] and in test [5] was “inactive” in each case. The Potency result in test [13], in [7], in test [12] and in [10] was “inactive” each time.

Take `C[C@@H]1CC[C@H]2C(C)(C)[C@H]3C[C@@]12CC[C@@]3(C)O`: the Potency entry in test [3], in test [4], in [5], in test [6], in test [12] and in test [8] was “inactive” throughout. Further, the Potency entry in test [9] and in test [10] was “inactive” each time.

On to `COC(=O)C1=C(C)NC(C)=C(C(=O)OCCCN2CCC(c3ccccc3)(c3ccccc3)CC2)C1c1cccc([N+](=O)[O-])c1` (stereo not given), for which the values for the Potency in test [1], in test [2] and in test [4] were 26.6 µM (active), 23.9 µM (active) and 23.7 µM (active), respectively. For the same molecule, the Potency result in test [3], in test [5], in test [12] and in test [9] was “inactive” throughout.

For `Brc1ccccc1-c1ccccc1`, the Potency entry in test [1], in [11], in test [4], in test [5], in test [6] and in test [12] was “inactive” throughout. For the same molecule, the Potency result in test [9], in test [15], in test [16] and in test [10] was “inactive” in each case. Also, the Potency in test [14] is 41.3 µM (active). The call in [17] and in test [18] was inactive.

Take `CSc1c(Cl)c(Cl)c(Cl)c(Cl)c1Cl`: the Potency entry in test [2], in test [11], in test [4], in [12], in test [8] and in test [9] was “inactive” throughout. Moreover, the figures for the Potency in test [14] and in test [7] were 54.6 µM (active) and 43.4 µM (active), respectively.

For `O=C(Nc1ccc(Cl)cc1)Nc1ccc(Cl)c(C(F)(F)F)c1`, the Potency in test [1] is 11.9 µM (active); in test [14] it was 21.3 µM (active); in test [11], 23.7 µM (active); in test [4], 7.5 µM (active); in test [5], 16.9 µM (active); in test [7], 12 µM (active). The figures for the Potency in [12], in test [8] and in test [10] were 29.8 µM (active), 23.7 µM (active) and 11.9 µM (active), respectively. Besides, the Potency result in [9] is “inactive”.

As for `C=C1C(C)(C)[C@@]2(Cl)C(Cl)[C@]1(Cl)C(Cl)(Cl)C2(Cl)Cl` (stereo not given in full), the Potency was 38.2 µM (active) in test [1]; 48.1 µM (active) in [14]; 67.3 µM (active) in test [11]; 47.7 µM (active) in test [4]; 48.1 µM (active) in [5]; 19.1 µM (active) in [7]. Moreover, the Potency in test [8] was 60 µM (active); in test [10] it was 67.3 µM (active). For the same molecule, the Potency result in test [12] and in [9] was “inactive” in each case.
